Outcome and AC50 data for 19 compounds are collected here from PubChem BioAssay (EPA / NIEHS).

Active and inactive are the calls of the source. Rule for the calls: active = hit-call score of the fitted dose curve at least 0.9, where 1 is the maximum; inactive = score below 0.9.

Read-out in the first experiment: Apolipoprotein A-V (APOA5) gene, APOA5 (gene 116519)
The experiment can be described thus: LTEA_HepaRG_APOA5: Life Technologies and Expression Analysis (LTEA) Assay for Apolipoprotein A-V (APOA5) gene using HepaRG (AID 2283474). The settings on record: mRNA level, 48 h; actives raise or lower the signal. The procedure, abridged:
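Differentiated HepaRG cells in serum-free induction medium, exposed 48 h in duplicate to eight half-log concentrations topping at 100 uM (0.5% DMSO). APOA5 mRNA by Fluidigm TaqMan qRT-PCR, normalized to ACTB, GAPDH and POLR2A; bidirectional fit versus DMSO.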
For the compound `Clc1ccccc1-c1nnc(-c2ccccc2Cl)nn1`, the outcome was inactive.

With `ClC1C(Cl)C(Cl)C(Cl)C(Cl)C1Cl` (centres undefined), the result was inactive.

A word on the AC50: it is the concentration at which the activity in the assay is half-maximal. As for `C#CCN1C(=O)COc2cc(F)c(N3C(=O)C4=C(CCCC4)C3=O)cc21`, the AC50 is 23.1 µM (active).

With `CC(C)(C)C(O)/C(=C\c1ccc(Cl)cc1Cl)n1cncn1` (centres undefined), the AC50 is 25.3 µM (active).

Turning to `C[C@H]1[C@H](c2ccc(Cl)cc2)SC(=O)N1C(=O)NC1CCCCC1`, the AC50 is 36.8 µM (active).

In the case of `O=C1c2ccccc2C(=O)N1SC(Cl)(Cl)Cl`, the compound was called inactive.

Regarding `O=C(NC(=O)c1c(F)cccc1F)Nc1ccc(OC(F)(F)C(F)OC(F)(F)F)c(Cl)c1` (centres undefined), the outcome was inactive.

Read-out in a further experiment: Bcl-2 (BID) gene, BID (gene 637)
The experiment in a line: LTEA_HepaRG_BID: Life Technologies and Expression Analysis (LTEA) Assay for Bcl-2 (BID) gene using HepaRG (AID 2283476). The settings on record: mRNA level, 48 h; actives raise or lower the signal. The gist of the method: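 Transcript levels of BID, measured by qRT-PCR and normalized to three housekeeping genes, were fitted bidirectionally against DMSO controls. Cells were HepaRG, dosed 48 h at up to 100 uM.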
`CCN(CC)C(=O)SCc1ccc(Cl)cc1`: the call was inactive.

For the compound `CC1(C)C(C=C(Cl)Cl)C1C(=O)OC(C#N)c1ccc(F)c(Oc2ccccc2)c1` (centres undefined), the call was inactive.

Regarding `O=C(O)COc1ccc(Cl)cc1Cl`, the call was inactive.

Consider `CCC(C)(C)C(=O)OC1=C(c2ccc(Cl)cc2Cl)C(=O)OC12CCCCC2`, for which the compound was called inactive.

As to `CCCN(CCC)c1c([N+](=O)[O-])cc(C(F)(F)F)cc1[N+](=O)[O-]`, the compound was classed as inactive.

`CNC(=O)/C=C(\C)OP(=O)(OC)OC`: the compound was classed as inactive.

Regarding `O=C(O)C(F)(F)C(F)(F)C(F)(F)C(F)(F)C(F)(F)C(F)(F)C(F)(F)F`, the outcome was inactive.

For the compound `CCCN(CCOc1c(Cl)cc(Cl)cc1Cl)C(=O)n1ccnc1`, the compound was called inactive.

Turning to `CCc1ccc(C(=O)NN(C(=O)c2cc(C)cc(C)c2)C(C)(C)C)cc1`, the result was inactive.

As for `N#CN`, the compound was classed as inactive.

In the case of `CCOCN(C(=O)CCl)c1c(C)cccc1CC`, the compound was classed as inactive.

As for `O=S1OCC2C(CO1)C1(Cl)C(Cl)=C(Cl)C2(Cl)C1(Cl)Cl` (centres undefined), the result was inactive.
